This is part of a sample that, as a whole, favours compounds with a hit. Of some 83,000 tested, about 20% had one in any assay.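 Single-dose data. Exposure time 48 hours. Values below 10 considered active.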 Values without a mark were called inactive.

For this experiment, the system named is OVCAR-8 ovarian. As to the kind of experiment: NCI-60 one-dose screen, 48 h (100 = growth as untreated, 0 = no growth, -100 = all killed). The settings on record: 10 µM unless noted.
Turning to `COc1ccc(NC(=O)c2sc3c(=O)[nH]c(C(F)(F)F)nc3c2C)cc1`, the growth is 100%. For `O=C(Nc1cccc(Cl)c1)Nc1ccccc1Cl` the value was 87.3%; for `NC(=O)N/N=C\c1ccc([N+](=O)[O-])o1`, 97.6%. For `CCN(CC)Cc1cc(Nc2ccnc3ccc(OC)cc23)ccc1O` the value was 28.4%; for `CC(C)(C)c1nn(-c2ccccc2)c2c1C(=O)CSC(c1ccc3c(c1)OCO3)N2` (stereo unspecified), 109%.

Take `CN(C)N1C(=O)c2c(Cl)c(Cl)c(Cl)c(Cl)c2C1=O`: the growth is 105%. With `O=c1c2cc(Cl)ccc2oc2ccc(OCCCCCN3CCCCC3)cc12`, the growth is 55.1%. For `C=CCOc1ccc2c(C)cc(=O)oc2c1`, the growth was 103%. `O=C(CSc1nc2c(n1Nc1ccccc1)-c1ccccc1SC2)Nc1nccs1`: the growth is 97.3%. Under `CCNC(=O)c1ccc2c(c1)nc(-c1ccc(Cl)cc1)n2-c1cc(C(C)(C)C)[nH]n1` stands 77.1%; under `CC(C)CC1NC(=O)C(CC(C)C)N(CO)C1=O` (stereo unspecified), 107%. For `CCn1c(=O)c(C(=O)NCCCO)c(O)c2ccccc21` the value was 103%; for `COc1cc(NCC(O)CN(CC(C)C)CC(C)C)c2ncccc2c1` (stereo unspecified), 63.3%; for `CC(=O)Nc1ccc(/C=N/N2CCCCCC2)cc1`, 101%. For `O=c1oc2ccccc2cc1-c1cc(-c2ccc(-c3cc(-c4cc5ccccc5oc4=O)nc(-c4cc5ccccc5oc4=O)c3)cc2)cc(-c2cc3ccccc3oc2=O)n1` the value was 103%; for `CCN(CC)c1ccc(/C=N/N=C(N)N)cc1`, 62.6%.

The record behind these values is PubChem BioAssay (NCI).
